Measured values: PubChem BioAssay (NCI)
About 83,000 compounds went through this panel and 20% of them were active in at least one assay; those are over-represented in the sample as a whole.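 Compound tested at a single concentration for 48 hours in 96-well plates; a percent growth value below 10 was scored as active.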 Activity calls are given as the source filed them.

Tested on: LOX IMVI melanoma
Assay: NCI-60 one-dose screen, 48 h (100 = growth as untreated, 0 = no growth, -100 = all killed)
Details: 10 µM unless noted

Structure (SMILES) | growth
O=[N+]([O-])c1ccc(NC(=S)NNC(=S)Nc2ccc(F)cc2)cc1 | 72.3% (inactive)
O=C(COc1ccc(/C=C2\C(=O)Nc3ccc(F)cc32)cc1)Nc1ccccc1 | 79.6% (inactive)
O=C1[C@@H]2Cc3c([nH]c4ccccc34)[C@H](c3ccc(Br)cc3)N2C(=O)CN1C1CCN(Cc2c(Cl)cccc2Cl)CC1 | 91.7% (inactive)
C/C(=N\NC(=O)/C=C/CC(=O)O)c1nnn(-c2ccc([N+](=O)[O-])cc2)c1C | 101% (inactive)
CS(=O)(=O)c1nccc(-c2c(-c3cccc(OCc4ccc(Cl)c(C(F)(F)F)c4)c3)nc3sccn23)n1 | -75.9% (active)
CCOC(=O)Nc1ccc2c(ccn2C(=O)c2cccc(F)c2)c1 | 49.4% (inactive)
COC(=O)c1cccc(NC2=CC(=O)C(C)=C(C)C2=O)c1 | 61% (inactive)
CCCCc1nc2c(N)nc3ccccc3c2n1Cc1ccc(OC)cc1 | 75% (inactive)
COC(=O)CCSC1=C(C)C(=O)c2ccccc2C1=O | 52.2% (inactive)
O=S(=O)(NCCCNc1nccc(-c2[nH]c(-c3ccccc3)nc2-c2ccc(F)c(O)c2)n1)c1cccc(F)c1 | 70% (inactive)
C/C(=C(\c1ccc(O)cc1)c1ccc(OCCN2CCCCCC2)cc1)c1ccc(Cl)cc1 | -95.4% (active)
Fc1cccc(Cl)c1/C=N/Nc1nc(N/N=C/c2c(F)cccc2Cl)nc(N2CCCCC2)n1 | 19.6% (inactive)
COc1cc2cc(Oc3ccc(NC(=O)Nc4ccc(F)c(C(F)(F)F)c4)cc3)c(C)nc2cc1OCCN(C)C | 54% (inactive)
COC(=O)c1cccc(NC2=C(Cl)C(=O)C(C)=C(C)C2=O)c1 | 69% (inactive)
O=C1C(SCc2ccccc2)=C(Cl)CN1c1ccc(Cl)cc1 | 5.82% (active)
Cc1ccc2c(n1)C(=O)C(Cl)=C(Nc1cccc(C(F)(F)F)c1)C2=O | -61.8% (active)
Cc1cc(C)cc(NC2=C(Cl)C(=O)c3nc(C)ccc3C2=O)c1 | -3.79% (active)
COc1ccc2[nH]cc(/C=N/Nc3ccnc4cc(Cl)ccc34)c2c1 | -92.7% (active)
COc1ccccc1N1CCN(C2=C(Cl)C(=O)c3ncccc3C2=O)CC1 | 50.2% (inactive)
C#CCN(C)CCCOc1ccc(NC(=O)CCCCCCCCC(=O)NO)cc1Cl | 4.6% (active)

Structure (SMILES) | growth
Cn1cc(C2=C(c3coc4cc(Br)ccc34)C(=O)NC2=O)c2ccccc21 | 69.2% (inactive)
CCc1cc(OC(=O)N2CCN(CCC(C)(COC(C)(C)C)COC(C)(C)C)CC2)ccc1Nc1cc(-c2ccc(-n3cccn3)cc2)[nH]n1 | 104% (inactive)
CS(=O)(=O)c1ccc(/C(=N/N=C(N)N)c2ccc(F)cc2)cc1 | 54.4% (inactive)
O=C(N/N=C\c1ccc(F)cc1)c1ccc2nc(-c3ccc(Br)cc3)[nH]c2c1 | -12.3% (active)
CNC(=O)Nc1ccc(Nc2cc(-c3ccc(-n4cccn4)cc3)[nH]n2)c(C)c1 | 129% (inactive)
COc1ccc(C(C)=C(c2ccc(OCCN(C)C)cc2)c2ccc(OCCN(C)C)cc2)cc1 | -79.9% (active)
CN1CCN(c2ccc(C(=O)/C=C/c3cc(F)cc(C(F)(F)F)c3)cc2)CC1 | 7.73% (active)
O=C1c2ccccc2C23C(=C(c4cncnc4)c4ccccc42)CCCN13 (stereo not given) | 76.1% (inactive)
NC(=O)c1c(NC(=O)c2ccc(C(F)(F)F)cc2)sc2c1CCC(=O)C2 | -37.2% (active)
Cc1ccc2c(n1)C(=O)C(Cl)=C(Nc1cccc(C)c1C)C2=O | -21.1% (active)
CCCCCCNC(=O)Oc1ccc(/C(=C(/C)c2ccc(OC)cc2)c2ccc(OCCN3CCCCCC3)cc2)cc1 | -94.2% (active)
NS(=O)(=O)c1ccc(Nc2nc(N/N=C/C=C/c3ccccc3)nc(Nc3ccccc3)n2)cc1 | 27.3% (inactive)
CC/C(=C(/c1ccc(Cl)cc1)c1ccc(OCCN)cc1)c1ccccc1 | 27.8% (inactive)
COC(=O)c1ccc(NC2=C(Cl)C(=O)C(C)=C(C)C2=O)cc1 | 24.7% (inactive)
COc1ccc(NC(=O)CCCCCCNC(=O)C(O)(O)C(F)(F)F)cc1 | 35.2% (inactive)
COc1cc2c3c(cc4c5c(ccc4c3c1OC)OCO5)N(CCN(C)C)C2=O | -82.6% (active)
O=S(=O)(Oc1ccc(-c2cn3ccoc3n2)cc1)C1CCCCC1 | 100% (inactive)
COc1ccc(-c2nc(C#N)c(N3CCC(S(=O)(=O)N4CCOCC4)CC3)o2)cc1 | 100% (inactive)
O=c1c2cc(-c3ccc(F)cc3F)ccc2n(Nc2ccccc2)c(=O)n1-c1cccc(C(F)(F)F)c1 | -4.69% (active)
COc1ccc(OC)c(CCn2cncc2-c2c[nH]c3ccc(Cl)cc23)c1 | 47.3% (inactive)

Tested on: SK-MEL-28 melanoma
Assay: as above
Details: 10 µM unless noted

Structure (SMILES) | growth
O=[N+]([O-])c1ccc(NC(=S)NNC(=S)Nc2ccc(F)cc2)cc1 | 98.4% (inactive)
O=C(COc1ccc(/C=C2\C(=O)Nc3ccc(F)cc32)cc1)Nc1ccccc1 | 106% (inactive)
O=C1[C@@H]2Cc3c([nH]c4ccccc34)[C@H](c3ccc(Br)cc3)N2C(=O)CN1C1CCN(Cc2c(Cl)cccc2Cl)CC1 | 111% (inactive)
C/C(=N\NC(=O)/C=C/CC(=O)O)c1nnn(-c2ccc([N+](=O)[O-])cc2)c1C | 114% (inactive)
CS(=O)(=O)c1nccc(-c2c(-c3cccc(OCc4ccc(Cl)c(C(F)(F)F)c4)c3)nc3sccn23)n1 | 50.5% (inactive)
CCOC(=O)Nc1ccc2c(ccn2C(=O)c2cccc(F)c2)c1 | 61.5% (inactive)
COC(=O)c1cccc(NC2=CC(=O)C(C)=C(C)C2=O)c1 | 111% (inactive)
CCCCc1nc2c(N)nc3ccccc3c2n1Cc1ccc(OC)cc1 | 90.2% (inactive)
COC(=O)CCSC1=C(C)C(=O)c2ccccc2C1=O | 106% (inactive)
O=S(=O)(NCCCNc1nccc(-c2[nH]c(-c3ccccc3)nc2-c2ccc(F)c(O)c2)n1)c1cccc(F)c1 | 31.8% (inactive)
C/C(=C(\c1ccc(O)cc1)c1ccc(OCCN2CCCCCC2)cc1)c1ccc(Cl)cc1 | -84.1% (active)
Fc1cccc(Cl)c1/C=N/Nc1nc(N/N=C/c2c(F)cccc2Cl)nc(N2CCCCC2)n1 | 44.9% (inactive)
COc1cc2cc(Oc3ccc(NC(=O)Nc4ccc(F)c(C(F)(F)F)c4)cc3)c(C)nc2cc1OCCN(C)C | 81% (inactive)
COC(=O)c1cccc(NC2=C(Cl)C(=O)C(C)=C(C)C2=O)c1 | 110% (inactive)
O=C1C(SCc2ccccc2)=C(Cl)CN1c1ccc(Cl)cc1 | 88.1% (inactive)
Cc1ccc2c(n1)C(=O)C(Cl)=C(Nc1cccc(C(F)(F)F)c1)C2=O | 78.5% (inactive)
Cc1cc(C)cc(NC2=C(Cl)C(=O)c3nc(C)ccc3C2=O)c1 | 81.8% (inactive)
COc1ccc2[nH]cc(/C=N/Nc3ccnc4cc(Cl)ccc34)c2c1 | -100% (active)
COc1ccccc1N1CCN(C2=C(Cl)C(=O)c3ncccc3C2=O)CC1 | 98.4% (inactive)
C#CCN(C)CCCOc1ccc(NC(=O)CCCCCCCCC(=O)NO)cc1Cl | 77% (inactive)

Structure (SMILES) | growth
Cn1cc(C2=C(c3coc4cc(Br)ccc34)C(=O)NC2=O)c2ccccc21 | 88.6% (inactive)
CCc1cc(OC(=O)N2CCN(CCC(C)(COC(C)(C)C)COC(C)(C)C)CC2)ccc1Nc1cc(-c2ccc(-n3cccn3)cc2)[nH]n1 | 96.6% (inactive)
CS(=O)(=O)c1ccc(/C(=N/N=C(N)N)c2ccc(F)cc2)cc1 | 95.5% (inactive)
O=C(N/N=C\c1ccc(F)cc1)c1ccc2nc(-c3ccc(Br)cc3)[nH]c2c1 | 10.8% (inactive)
CNC(=O)Nc1ccc(Nc2cc(-c3ccc(-n4cccn4)cc3)[nH]n2)c(C)c1 | 114% (inactive)
COc1ccc(C(C)=C(c2ccc(OCCN(C)C)cc2)c2ccc(OCCN(C)C)cc2)cc1 | -88.4% (active)
CN1CCN(c2ccc(C(=O)/C=C/c3cc(F)cc(C(F)(F)F)c3)cc2)CC1 | 96.3% (inactive)
O=C1c2ccccc2C23C(=C(c4cncnc4)c4ccccc42)CCCN13 (stereo not given) | 101% (inactive)
NC(=O)c1c(NC(=O)c2ccc(C(F)(F)F)cc2)sc2c1CCC(=O)C2 | 4.03% (active)
Cc1ccc2c(n1)C(=O)C(Cl)=C(Nc1cccc(C)c1C)C2=O | 6.66% (active)
CCCCCCNC(=O)Oc1ccc(/C(=C(/C)c2ccc(OC)cc2)c2ccc(OCCN3CCCCCC3)cc2)cc1 | -36.1% (active)
NS(=O)(=O)c1ccc(Nc2nc(N/N=C/C=C/c3ccccc3)nc(Nc3ccccc3)n2)cc1 | 60.3% (inactive)
CC/C(=C(/c1ccc(Cl)cc1)c1ccc(OCCN)cc1)c1ccccc1 | 108% (inactive)
COC(=O)c1ccc(NC2=C(Cl)C(=O)C(C)=C(C)C2=O)cc1 | 75.9% (inactive)
COc1ccc(NC(=O)CCCCCCNC(=O)C(O)(O)C(F)(F)F)cc1 | 40% (inactive)
COc1cc2c3c(cc4c5c(ccc4c3c1OC)OCO5)N(CCN(C)C)C2=O | -86.6% (active)
O=S(=O)(Oc1ccc(-c2cn3ccoc3n2)cc1)C1CCCCC1 | 100% (inactive)
COc1ccc(-c2nc(C#N)c(N3CCC(S(=O)(=O)N4CCOCC4)CC3)o2)cc1 | 99% (inactive)
O=c1c2cc(-c3ccc(F)cc3F)ccc2n(Nc2ccccc2)c(=O)n1-c1cccc(C(F)(F)F)c1 | 29.5% (inactive)
COc1ccc(OC)c(CCn2cncc2-c2c[nH]c3ccc(Cl)cc23)c1 | 67.7% (inactive)
